{"source": "PubChem BioAssay AID504861", "about": "(Broad Institute, 2011)", "note": "Out of some 1,200 compounds screened, about 290 (24%) were called active. Not shown: some 3% with an inconclusive outcome.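 How the source made its calls: active means compounds lowering cell viability signal with fitted half-maximal concentration at most ten times their highest tested concentration; inconclusive means flat fit with 30 to 70% signal loss, or poor fit; inactive means the rest.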 The list is a sample of the results. Measured potencies and affinities stand elsewhere.", "data": [{"assay": "HEK293T cell viability reduction, dose response, cytotoxicity control for LMP1 NF-kB inhibitor project, CellTiter-Glo luminescence, cherry-picks (AID 504861)", "conditions": "CellTiter-Glo ATP luminescence, 48 h; series mostly up to 26 µM", "values": [{"smiles": "Nc1ncnc2c1c(-c1ccc(Oc3ccccc3)cc1)cn2C1CCCC1", "outcome": "inactive"}, {"smiles": "O=C(Nc1cc(C(F)(F)F)cc(C(F)(F)F)c1)Nc1cnn(-c2ccc([N+](=O)[O-])cc2)c1C(F)(F)F", "outcome": "inactive"}, {"smiles": "CCOc1ccc(NC(=O)c2ccc(N3CC4CC(C3)c3cccc(=O)n3C4)c(NC(=O)c3cccnc3)c2)cc1", "note": "(configuration not stated)", "outcome": "inactive"}, {"smiles": "Cc1cccc(S(=O)(=O)N2CCCc3ccccc32)c1", "outcome": "inactive"}, {"smiles": "COc1ccc(OC)c(NC(=O)COc2coc(CN3CCc4ccccc43)cc2=O)c1", "outcome": "inactive"}, {"smiles": "Nc1ccc(CCNc2ncnc3c2ncn3[C@@H]2O[C@H](CO)[C@@H](O)[C@H]2O)cc1", "outcome": "inactive"}, {"smiles": "COc1ccc(-c2cc(C(F)(F)F)n3nc(C(=O)N4CCOCC4)nc3n2)cc1", "outcome": "inactive"}, {"smiles": "O=C(Nc1ccc2c(c1)C(=O)OC2)c1ccc(C(F)(F)F)cc1", "outcome": "inactive"}, {"smiles": "O=C(Cn1nc(C(F)(F)F)c2c1CCC2)NC1CCCCC1", "outcome": "inactive"}, {"smiles": "O=[N+]([O-])c1cc(/C=N\\O)ccc1Oc1ccc(F)cc1", "outcome": "inactive"}, {"smiles": "COc1cc2cc(C(=O)Nc3ccc4c(c3)OCCO4)[nH]c2cc1OC", "outcome": "inactive"}, {"smiles": "O=C(NNC(=S)Nc1ccc(Cl)c(Cl)c1)c1ccccn1", "outcome": "inactive"}, {"smiles": "CC(=O)Nc1ccc(NC(=O)C(c2ccccc2)c2ccccc2)cc1", "outcome": "inactive"}, {"smiles": "COCCCn1cnnc1SCC(=O)Nc1ccc(S(=O)(=O)N2CCCC2)cc1", "outcome": "inactive"}, {"smiles": "CC1CCN(C(=O)/C(=C\\c2cccs2)NC(=O)c2ccccc2)CC1", "outcome": "inactive"}, {"smiles": "COc1ccc(C=C2OC(=O)C(C(C)=O)=C2O)cc1", "outcome": "inactive"}, {"smiles": "Cc1cc(C(=O)CN2C(=O)c3ccccc3C2=O)c(C)n1Cc1cccs1", "outcome": "inactive"}, {"smiles": "Cc1cccc(C)c1NC(=O)CN(C)CC(=O)Nc1ccccc1Oc1ccccc1", "outcome": "inactive"}, {"smiles": "COCCn1c(SCC(=O)NCc2ccco2)nnc1-c1c[nH]c2ccccc12", "outcome": "inactive"}, {"smiles": "c1ccc(OCCSc2nnc3sc4ccccc4n23)cc1", "outcome": "inactive"}, {"smiles": "CC(C)Oc1ccc(C2CC(=O)NC2=O)cc1", "note": "(configuration not stated)", "outcome": "inactive"}, {"smiles": "COCC(=O)N(C)c1nnc(-c2ccccn2)s1", "outcome": "inactive"}, {"smiles": "CCOC(=O)c1c2c(n(C)c1C)C(=O)C(=O)c1ccc(Br)cc1-2", "outcome": "inactive"}, {"smiles": "CCOC(=O)N1CCC(n2c(=S)[nH]c3ccccc3c2=O)CC1", "outcome": "inactive"}, {"smiles": "N#CC(C#N)c1ccnc2ccccc12", "outcome": "inactive"}, {"smiles": "O=C(O)/C=C/c1ccc(Cn2ccnc2)cc1", "outcome": "inactive"}, {"smiles": "Cc1ccc(C(=O)Nc2cccc(C(F)(F)F)c2)cc1Nc1ncnc2nc[nH]c12", "outcome": "inactive"}, {"smiles": "Cc1ccc(C(=O)Nc2cccc(C(F)(F)F)c2)cc1NC(=O)c1ccno1", "outcome": "inactive"}, {"smiles": "CCN1CCN(Cc2ccc(NC(=O)c3ccc(C)c(NC(=O)c4ccno4)c3)cc2C(F)(F)F)CC1", "outcome": "inactive"}, {"smiles": "CCN1CCN(Cc2ccc(NC(=O)c3ccc(C)c(NC(=O)c4cccc5[nH]ccc45)c3)cc2C(F)(F)F)CC1", "outcome": "inactive"}, {"smiles": "CCN1CCN(Cc2ccc(NC(=O)c3ccc(C)c(NC(=O)N4CCNC4=O)c3)cc2C(F)(F)F)CC1", "outcome": "inactive"}, {"smiles": "CCN1CCN(Cc2ccc(NC(=O)c3ccc(C)c(NC(=O)c4nccn4C)c3)cc2C(F)(F)F)CC1", "outcome": "inactive"}, {"smiles": "COc1cccc(CC(=O)NNC(=O)c2ccc3c(c2)OCO3)c1", "outcome": "inactive"}, {"smiles": "COC(=O)c1c(O)ccc(Oc2ccccc2)c1C(=O)OC", "outcome": "inactive"}, {"smiles": "CCC(=O)NC(=S)Nc1ccccc1C(F)(F)F", "outcome": "inactive"}, {"smiles": "N#CC1=C(N)N2C(=C(C#N)C1c1cccc(Br)c1)Nc1ccccc12", "note": "(configuration not stated)", "outcome": "inactive"}, {"smiles": "C[C@@H](C(=O)Nc1ccc2c(c1)OCCO2)n1c(=O)[nH]c2ccccc2c1=O", "outcome": "inactive"}, {"smiles": "Cc1nnc(SCC(=O)N2CCC(c3noc4ccc(F)cc34)CC2)s1", "outcome": "inactive"}, {"smiles": "S=C1SCN(Cc2ccco2)CN1Cc1ccco1", "outcome": "inactive"}, {"smiles": "O=C(CN(Cc1cccs1)C(=O)CNS(=O)(=O)c1ccccc1)NCc1ccco1", "outcome": "inactive"}, {"smiles": "COC(=O)c1ccc2nc(-c3cccc(N)c3)cn2c1", "outcome": "inactive"}, {"smiles": "Cc1ccc(S(=O)(=O)N2CCN(C(=O)CSc3nnnn3C)C2)cc1", "outcome": "inactive"}, {"smiles": "O=C(O)C1CC(=O)N(c2ccc(Br)cc2)C1", "note": "(configuration not stated)", "outcome": "inactive"}, {"smiles": "CCOc1ccc(C(=O)NC(=S)N(Cc2ccccc2)Cc2ccccc2)cc1", "outcome": "inactive"}, {"smiles": "COCCn1c(C)cc(C(=O)COc2ccc(C)nc2[N+](=O)[O-])c1C", "outcome": "inactive"}, {"smiles": "C=CCN(c1ccc(C(=O)Nc2ccc3c(c2)n(C)c(=O)n3C)cc1)S(C)(=O)=O", "outcome": "inactive"}, {"smiles": "CC(C)N1CCN(c2ccc(OC[C@H]3CO[C@](Cn4cncn4)(c4ccc(Cl)cc4Cl)O3)cc2)CC1", "outcome": "inactive"}, {"smiles": "CC(C)Oc1ccc(C(=O)Nc2nnc(SCC(=O)N3CCOCC3)s2)cc1", "outcome": "inactive"}, {"smiles": "CCOc1ccc(N/C=C/C(=O)c2ccccc2)cc1", "outcome": "inactive"}, {"smiles": "Clc1cccc(CN2CCCCCC2)c1", "outcome": "inactive"}, {"smiles": "CC(=O)c1ccc(N2CCN(c3ccnc4cc(Cl)ccc34)CC2)cc1", "outcome": "inactive"}, {"smiles": "c1ccc(C2c3[nH]c4ccccc4c3CCN2Cc2cccn2-c2ccccn2)nc1", "note": "(configuration not stated)", "outcome": "inactive"}, {"smiles": "Cn1c(=O)c2ncn(CC(=O)O)c2n(C)c1=O", "outcome": "inactive"}, {"smiles": "Cc1cc(C)c(S(=O)(=O)Nc2nnc(CC(C)C)s2)c(C)c1", "outcome": "inactive"}, {"smiles": "CCn1c(=O)c2c(cnn2C)c2ccccc21", "outcome": "inactive"}, {"smiles": "COc1cc(Cl)cc(C(c2c(C(=O)O)[nH]c3ccccc23)c2c(C(=O)O)[nH]c3ccccc23)c1O", "outcome": "inactive"}, {"smiles": "O=C1CC(c2ccccc2)Oc2ccccc21", "note": "(configuration not stated)", "outcome": "inactive"}, {"smiles": "CCOC(=O)c1c(NC(=O)C2C3CCC(O3)C2C(=O)O)sc(C)c1-c1ccc(F)cc1", "note": "(configuration not stated)", "outcome": "inactive"}, {"smiles": "Cc1nc2sc(C(N)=O)c(N)c2c2c1CCCC2", "outcome": "inactive"}, {"smiles": "O=C(NC(Cc1c[nH]c2ccccc12)C(=O)Nc1ccc(F)c([N+](=O)[O-])c1)c1cccs1", "note": "(configuration not stated)", "outcome": "inactive"}, {"smiles": "COCC(=O)N1CCC(Oc2ccc(C(=O)N3C[C@H]4CC[C@H]3C4)cc2)CC1", "outcome": "inactive"}, {"smiles": "CC1=C(C(=O)OCc2ccc3c(c2)OCO3)C(c2ccc(Cl)cc2)NC(=O)N1", "note": "(configuration not stated)", "outcome": "inactive"}, {"smiles": "COc1ccc(N2Cc3cccc(C(=O)NC(C)CCc4ccco4)c3C2=O)cc1", "note": "(configuration not stated)", "outcome": "inactive"}, {"smiles": "COc1ccc(CCNC(=O)CSC(=O)c2ccccc2)cc1OC", "outcome": "inactive"}, {"smiles": "CCCN(CC1CC1)c1nc(C)nc(Nc2c(Cl)cc(Cl)cc2Cl)c1Cl", "outcome": "inactive"}, {"smiles": "CC(C)Nc1nnc(SCC(=O)c2c(N)n(Cc3ccccc3)c(=O)n(C)c2=O)s1", "outcome": "inactive"}, {"smiles": "COc1cccc(C(=O)OCn2nnc3ccccc3c2=O)c1OC", "outcome": "inactive"}]}]}
